Bioassay records: PubChem BioAssay, several laboratories
hDAT+cocaine = changed human dopamine transporter uptake under cocaine IC80. Q01959. B-score at 10 µM. 110,000 tested, 1.3% active. LLC-PK1 hDAT cells, [14C]-dopamine uptake with cocaine IC80; actives deviate in either direction;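 active = Z score or B-score, a plate-position-corrected score, falls beyond the plate's 99.7% confidence bounds, in either direction; inactive = both scores lie inside the 99.7% bounds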;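 also: scored against the spread of the other compound wells on the same plate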
EphB4 antag = antagonists of human EphB4-ephrin-B2 interaction. inhibition, % at 7 µM. 97,000 tested, 0.15% active. EphB4 LBD / TNYL-RAW-Alexa532 peptide, fluorescence polarization. AID 720. P54760;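 active = inhibition above the screen-wide mean inhibition plus 3 SD, cut at about 15% in these data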;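 also: 0% = DMSO wells and 100% = excess unlabeled TNYL-RAW peptide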
D1 mod = D1 dopamine receptor (human) allosteric modulation. P21728. HEK293 D1, CRE-luciferase, dopamine EC30 potentiation; actives deviate in either direction. B-score at 10 µM. 58,000 tested, 5.9% active;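 active = luminescence count or its row- and column-corrected plate score outside the 99.7% band of the plate's sample wells, on either side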
D1 PAM confirm = D1 receptor (human) allosteric modulation, confirmed | shares compounds with D1 mod | HEK293 D1 CRE-luciferase, dopamine EC30 potentiation; hits give high values | luminescence at 10 µM | 2,200 tested, 88% active;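 active = luminescence in either of two replicates above the same-plate mean plus 3 SD of the low-dose dopamine control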
D1 ag no DA = activates D1 CRE-luciferase signal without dopamine present | luminescence at 10 µM | shares compounds with D1 mod | 1,900 tested, 0.8% active | HEK293 D1 CRE-luciferase, luminescence, no dopamine; hits give high values; in the data active = luminescence above about 3900
Isoprot counter = isoproterenol response counter-screen activity for D1 modulators; calls only at 10 µM; shares compounds with D1 mod; HEK293 D1 CRE-luciferase, isoproterenol EC30 counter-screen; 2,200 tested, 63% active;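 active = luminescence in either replicate above plate mean of wells with a partly effective reference agonist dose plus 3 SD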;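 also: isoproterenol raises cAMP through native beta-adrenoceptor Gs so signal bypasses D1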
The depositor's hits bear a star; [ ] = dose if it differs, or a comment. This is one part of a sample in which hits are shown more often than they occur.

For O=C(CSc1nnnn1-c1ccc(Cl)cc1)N1CCc2ccccc2C1 the results were hDAT+cocaine 0.86, EphB4 antag -13 and D1 mod -0.096.
For CCNC(=O)/C(=C/c1ccc2c(c1)OCO2)NC(=O)c1ccc(Br)cc1 the results were hDAT+cocaine 2.1 and EphB4 antag -11.
CCSc1nc(-c2ccco2)ccc1C#N was read as hDAT+cocaine 0.26, EphB4 antag 9, D1 mod 2.7*, D1 PAM confirm 6188*, D1 ag no DA 1560 and Isoprot counter inactive.
For CC(C)CCN(C(=O)Nc1ccccc1)C(C)c1cccs1 (stereo unspecified) the results were hDAT+cocaine 0.075 and EphB4 antag -4.
For CCOC(=O)c1nn(-c2ccccc2)c(C#N)c1NC(=O)c1nn(CC)cc1Br the results were hDAT+cocaine 0.056, EphB4 antag 3, D1 mod 4.3*, D1 PAM confirm 8684* and Isoprot counter active.
Screening COc1cc(CNCc2ccccn2)ccc1OCc1cccc(Cl)c1 returned hDAT+cocaine 1.5 and EphB4 antag 3.
Cc1ccc(Cn2nnnc2CN2CCC(NC(=O)c3ccc(Br)cc3)CC2)cc1 was read as hDAT+cocaine 0.15 and EphB4 antag -1.
Screening C=CCn1c(N)c(C(=O)OC(C)CC)c2nc3ccccc3nc21 (stereo unspecified) returned hDAT+cocaine 2.1, EphB4 antag -2, D1 mod 7.5*, D1 PAM confirm 14864*, D1 ag no DA 1544 and Isoprot counter active.
CN1C(=O)C2(OCC(COc3ccc(Cl)cc3)O2)c2ccccc21 (stereo unspecified) was read as hDAT+cocaine -1.2, EphB4 antag -4 and D1 mod 0.014.
For CCNC(=S)NNC(=O)c1cccnc1 the results were hDAT+cocaine -0.43 and EphB4 antag -1.
For O=C(Nc1cccc(O)c1)c1cc(-c2ccco2)on1 the results were hDAT+cocaine -0.2 and EphB4 antag 5.
Screening c1ccc(CSc2nncn2-c2ccccn2)cc1 returned hDAT+cocaine -0.00076, EphB4 antag 1, D1 mod 7.9*, D1 PAM confirm 12884*, D1 ag no DA 1752 and Isoprot counter active.
Screening O=C(NCCc1ccccc1)c1ccc(Cl)nc1 returned hDAT+cocaine -1.3 and EphB4 antag -1.
For C#CCN(C#N)c1nc(NCC)nc(NC(C)C)n1 the results were hDAT+cocaine -0.74, EphB4 antag 5, D1 mod 17*, D1 PAM confirm 18300*, D1 ag no DA 1652 and Isoprot counter active.
Screening CC12CCC(C(=O)Nc3cc(Cl)ccc3Cl)(C/C1=N\O)C2(C)C (stereo unspecified) returned hDAT+cocaine 0.01 and EphB4 antag -1.
Screening COCCn1c(SCC(=O)Nc2sc(C)c(C)c2C#N)nnc1C(C)C returned hDAT+cocaine 1.1, EphB4 antag -7 and D1 mod 0.66.
CC1CC(N(C(=O)c2ccccc2Cl)c2ccccc2)c2ccccc2N1 (stereo unspecified) was read as EphB4 antag -8.
Screening Clc1cccc(NCc2nnc(SCc3ccccc3Cl)o2)c1 returned EphB4 antag 5.
CCCN1Cc2cccc(C(=O)NCc3ccc4c(c3)OCO4)c2C1=O was read as hDAT+cocaine -0.055, D1 mod 12*, D1 PAM confirm 15396*, D1 ag no DA 1860 and Isoprot counter active.
COC(=O)CN1CCN(C(=O)c2ccc(F)cc2)c2ccccc2C1 was read as hDAT+cocaine 0.081, EphB4 antag 0 and D1 mod -0.31.
Screening Fc1ccc(-c2cc(C(F)(F)F)nc(-n3cncn3)n2)cc1 returned hDAT+cocaine -0.58, EphB4 antag -10, D1 mod 3.4*, D1 PAM confirm 8460*, D1 ag no DA 1488 and Isoprot counter inactive.
O=C(O)C1=C[C@H](C2CC2)C[C@H](OCCCCO)O1 was read as hDAT+cocaine -0.26.
`CCCCCCn1c(SCCN2CCOCC2)nc2c1c(=O)[nH]c(=O)n2C` gave hDAT+cocaine 0.091 and EphB4 antag -6.
COc1ccc(C2=NOC(C(=O)Nc3ccc(C(C)=O)cc3)C2)cc1OC (stereo unspecified) was read as hDAT+cocaine 1.8, EphB4 antag 1, D1 mod 5*, D1 PAM confirm 8288* and Isoprot counter active.
For O=c1[nH]c(-c2ccccn2)nc2ccccc12 the results were hDAT+cocaine 1.1, EphB4 antag -2 and D1 mod 0.47.
`Cc1cc(C)n(-c2nc3ccccc3c3nc(C)nn23)n1` gave hDAT+cocaine 0.15, D1 mod 9.6*, D1 PAM confirm 13408* and Isoprot counter active.
COc1ccccc1-c1nnc2sc(-c3cc4ccccc4o3)nn12 was read as EphB4 antag -9, D1 mod 3.9*, D1 PAM confirm 10596*, D1 ag no DA 1704 and Isoprot counter active.
`CC(=O)Nc1nc2nc(-c3ccccc3)cc(-c3ccccc3)n2n1` gave hDAT+cocaine -0.34 and EphB4 antag 10.
`Cc1ccccc1NC(=O)c1sc2nc3c(c(-c4ccco4)c2c1N)CCC3` gave hDAT+cocaine 0.78 and EphB4 antag -1.
CCCCNC(=O)COC(=O)c1ccc(NS(=O)(=O)c2ccc3c(c2)OCCO3)cc1 was read as hDAT+cocaine -0.42 and EphB4 antag -4.
Screening O=C1c2ccccc2-c2onc3ccc(NCCCn4ccnc4)c1c23 returned hDAT+cocaine 0.27, EphB4 antag 107*[fluorescence artefact?], D1 mod 3.9*, D1 PAM confirm 11264*, D1 ag no DA 1320 and Isoprot counter inactive.
Screening O=C(c1ccc2c(c1)OCO2)N1CCC2(CC1)Oc1ccc(Cl)cc1C(=O)C21CC(c2ccc(Cl)cc2)=NO1 (stereo unspecified) returned hDAT+cocaine 0.23.
Screening O=[N+]([O-])CC(=Nc1ccc(Cl)cc1)N/N=C\c1oc(O)c2ccccc12 returned EphB4 antag 3.
CCC1=C(OC(=O)N(CC)CC)N2C(=O)OC(=NCCc3c[nH]c4ccccc34)[C@]2(Cc2ccccc2)[C@H]2C1=CC[C@H]1C(=O)NC(=O)[C@H]12 was read as hDAT+cocaine 1.2.
CCC(O)CNc1nc(-n2nc(C)cc2C)nc2sc3c(c12)CCCC3 (stereo unspecified) was read as D1 mod 0.76.
